This is a sample that favours compounds with a hit; in the whole collection about 19% have one here.
IL1B secr inh = blocks inflammasome-driven IL-1 beta release; 360,000 compounds, 4.7% hits; activity change, % at 57.5 µM; THP-1 LPS/ATP IL-1B secretion, AlphaLISA, 16 h; hits give low values; in the data active means activity change below about -50%; inconclusive means mostly about -30% to -49%
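Secreted IL-1B measured by AlphaLISA bead assay after 16 h compound exposure of THP-1 cells; compounds (final up to 57.5 uM) added 1 h before LPS (250 ng/mL) and ATP (1.25 mM) stimulation; lower signal means less secretion.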
HT1080 IDH1KD tx = kills HT-1080 cells with IDH1 knockdown; Potency, µM (doses to about 46.1 µM), most hits filed as cytotoxic; HT-1080 IDH1 knockdown viability, ATP luminescence, 48 h; 360,000 compounds, 2% hits
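After a 2 h attachment period, IDH1KD HT-1080 cells took pin-transferred compound for 48 h at 37 °C; ATP-based luminescence after 10 min room-temperature reagent incubation reported viability.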
DT40 TDP1 CPT = DT40-hTDP1 cell growth loss with CPT; chicken DT40 Tdp1-/-;hTDP1 cells + 20 nM CPT, ATP luminescence, 48 h; Potency, µM (highest dose often 46.2 µM), usual class: inhibitors; 420,000 compounds, 12% hits; further: nearly all actives have a fitted effect of over 55% in size
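Cell growth measured by CellTiter-Glo luminescence after a minimum 48 h, 37 C compound exposure with 20 nM CPT in Tdp1-knockout DT40 cells stably expressing hTDP1, seeded 400/well; qHTS titration format.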
HT1080-NT tox = kills 2HG-producing HT-1080-NT fibrosarcoma cells; HT-1080-NT fibrosarcoma viability, CellTiter-Glo ATP luminescence, 48 h; Potency, µM (series often up to 46.1 µM), usual class: cytotoxic; 360,000 compounds, 1.6% hits; AID 686970;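 further: NT is the 2HG producing partner of a matched IDH1 knockdown line; nearly all actives have a fitted effect of over 55% in size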
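HT-1080-NT fibrosarcoma cells (2HG-overproducing), 750 cells/well in RPMI with 5% FBS, dosed after 2 h and incubated 48 h at 37C. CellTiter-Glo luminescence normalized to DMSO and no-cell wells; concentration-response curves fitted and classed.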
TDP1 cell noCPT = qHTS for Inhibitors of human tyrosyl-DNA phosphodiesterase 1 (TDP1): qHTS in cells in absence of CPT | AID 686978, 2013 | DT40 Tdp1-/- hTDP1 cells, no CPT, ATP luminescence, 48 h | Potency, µM (titrated, usually from 46.2 µM), most hits filed as inhibitors | 420,000 compounds, 15% hits; further: nearly all actives have a fitted effect of over 55% in size
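Seeded 400 DT40-hTDP1 cells/well (vehicle DMSO, no 20 nM CPT); pinned compounds; ≥48 hr at 37 °C; CellTiter-Glo luminescence as viability measure.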
Hits are given with their value; n = inactive; u = inconclusive; x = no result shown; [ ] = dose if it differs, or a comment. Unless noted, the call rests on the fitted dose curve; in most records, active means well fitted curve in the direction sought with a large enough effect; inconclusive means small, poorly fitted or top-dose-only effect, or another doubt; inactive means no such curve, though single readings can be large; an effect the other way counts as inactive or inconclusive.

SMILES | IL1B secr inh | HT1080 IDH1KD tx | DT40 TDP1 CPT | HT1080-NT tox | TDP1 cell noCPT
O=C(Nc1ccc2oc(-c3cc(Br)ccc3Cl)nc2c1)c1cc2ccccc2o1 | x | x | 16µM | x | 10µM
O=C(c1ccco1)N1CCC2(CCCN(c3ccccc3)C2)CC1 | x | x | n | x | u
Cc1ccccc1NC(=O)C1CCN(S(=O)(=O)c2ccccc2)CC1 | x | x | n | x | n
Cc1ccc(CCNC(=O)CN2C(=O)COc3ccc(S(=O)(=O)N4CCCCCC4)cc32)cc1 | x | x | 16.4µM | x | 16.4µM
CNC(=O)/C(C#N)=C/c1c(N2CCCCCC2)nc2c(C)cccn2c1=O | n | n | u | n | n
COc1ccc(N2CCN(C(=O)CCNC(=O)c3ccc(C(C)(C)C)cc3)CC2)cc1 | n | n | 18µM | n | u
CC1Cc2ccccc2N1C(=O)CN1C(=O)NC2(CCCCC2)C1=O (configuration not stated) | n | n | n | n | u
CCOC(=O)c1cc2sccc2n1CC(=O)C(C)(C)C | n | n | n | n | n
COc1ccc(CNC(=O)CS(=O)CC(=O)O)cc1OC (configuration not stated) | n | n | n | n | n
CC(Oc1ccc(Cl)cc1Cl)c1nc(-c2ccc(NC(=O)c3cccnc3)cc2)no1 (configuration not stated) | n | 7.3µM | 5.8µM | u | 5.8µM
CCCCNC(=O)c1nc(C2CCN(S(=O)(=O)c3csc(C(=O)O)c3)CC2)oc1-c1ccccc1 | n | n | n | n | n
COc1ccc(N(CC(=O)NCc2ccc(F)cc2)C(=O)c2snc(C(N)=O)c2N)cc1OC | n | n | n | n | n
Cc1ccc2nc(SCC(=O)Nc3ccccc3N3CCOCC3)c(C#N)cc2c1 | n | u | 4.6µM | u | 3.3µM
CC1(C)Cc2c(sc3nnn(CC(=O)Nc4ccccc4)c(=O)c23)CO1 | n | n | n | n | u
Cc1onc(-c2c(Cl)cccc2Cl)c1C(O)c1ccccc1 (configuration not stated) | n | n | n | n | n
O=C1NN=C(CSc2n[nH]c(=S)s2)CS1 | n | n | n | u | n
O=C(COc1ccc(Br)cc1CNC1CCCCC1)NCCc1ccccc1 | -97 | 18µM | 18µM | 23µM | 16µM
COc1cc(OC)cc(C(=O)NC(=S)Nc2ccc(N3CCCC3)cc2)c1 | n | n | 15µM | n | 8.2µM
CC1=C(C(=O)N(C(C)C)C(C)C)CC(CC(=O)NC2CC2)C(=O)N1Cc1ccc(C(C)(C)C)cc1 (configuration not stated) | n | n | u | n | 29µM
CCCc1cc(N2CCCC(C(=O)NCC)C2)n2ncnc2n1 (configuration not stated) | n | n | n | n | n
Oc1c(N=NC(=S)Nc2ccccc2F)c2ccccc2n1Cc1ccccc1 | n | n | 7.3µM | n | 5.8µM
c1ccc(-c2cn(-c3ccccc3)c3[n+]2CCCS3)cc1 | n | u | 3.3µM | u | 3.7µM
C[C@H]1COC(=O)[C@@H](CC(=O)OC(C)(C)C)C/C=C\C[C@@H](CC(=O)N[C@H](CO)Cc2ccccc2)C(=O)N1 | n | n | u | n | u
CN(C)c1ccc(CNC(=O)C2Cc3c(-c4cccc(C(N)=O)c4)ccnc3O2)cc1 (configuration not stated) | n | u | u | u | 23µM
CCCOc1ccc(Cc2c(Cl)nc(SC)nc2N(C)C)cc1 | n | n | u | n | 14.6µM
SMILES | IL1B secr inh | HT1080 IDH1KD tx | DT40 TDP1 CPT | HT1080-NT tox | TDP1 cell noCPT
CC(=O)Nc1ccc(OC(=O)c2ccccc2OC(C)=O)cc1 | x | x | n | x | n
O=C(Nc1ccc(F)cc1)c1cccnc1 | n | n | 9.2µM | n | u
Brc1cc2c(cc1Br)OCCOCCOCCOCCO2 | n | n | 14.6µM | n | 10.3µM
O=[N+]([O-])c1cc([N+](=O)[O-])c2cccnc2c1Oc1ccccc1O | n | n | 2.59µM | n | 1.84µM
COc1cc(NC(=O)c2cc([N+](=O)[O-])ccc2NC(=O)CNC2CCCCC2)cc(OC)c1 | n | n | 21µM | n | 16µM
Cc1cccc(C(=O)NC(=S)NC(C)c2ccccc2)c1 (configuration not stated) | n | n | u | n | u
O=C(COC(=O)c1cnc(Cl)c(Cl)c1)NC1CCCC1 | u | n | n | n | n
CCc1ccc(C2CC(=O)c3c([nH]c(C(=O)OC4CCC(C)CC4)c3C)C2)cc1 (configuration not stated) | x | x | n | x | u
CCCCNC(=O)c1nc(C2CCN(S(=O)(=O)c3cccc(C(F)(F)F)c3)CC2)oc1-c1ccccc1 | n | n | 9.2µM | n | 8.2µM
Cc1ccccc1C(=O)N1CCN(c2ccc(NC(=S)NC(=O)c3ccco3)cc2)CC1 | u | u | 23µM | u | 26µM
Cc1cccc2nc(COc3ccc4ccccc4c3Br)cn12 | n | n | u | n | 23µM
Cc1cccc(C)c1-n1nnnc1C(c1ccnc2ccccc12)N1CCN(C/C=C/c2ccccc2)CC1 (configuration not stated) | n | u | 9.2µM | u | 8.2µM
Cc1cc(NC(=O)CCC(=O)N(c2cccc(F)c2)C(C(=O)NC2CCCC2)c2ccc(C)o2)no1 (configuration not stated) | u | n | n | n | u
COc1ccc(-n2cc(-c3ccc(C)cc3)[n+]3c2SCC3)cc1 | -94 | 2.3µM | 1.5µM | 2.9µM | 1.3µM
COCCNC(=O)CCCn1c(SCC(=O)c2ccc(Br)cc2)nc2c(sc3ccccc32)c1=O | x | x | n | x | n
CCOC(=O)c1ccc(NC(=O)C2(c3ccc(Cl)cc3)CCCC2)cc1 | n | n | 16µM | n | u
CC(C)(C)NC(=O)C(c1ccccc1F)n1c(=O)c(-c2ccco2)nc2ccccc21 (configuration not stated) | n | n | u | n | u
O=C(CSc1nc(C2CC2)nc2ccccc12)Nc1ccccc1 | -61 | n | n | n | u
Cc1nc(Nc2ccccc2Cl)sc1C(=O)Nc1ccccc1 | u | n | 18µM | n | 21µM
COc1ccc(C(=O)NCc2nnc(SCC(=O)NO)n2Cc2ccccc2)cc1 | u | n | 18µM | n | u
O=C(O)CC(Cc1ccccc1)(C(=O)O)c1ccccc1 (configuration not stated) | n | n | n | n | n
N#CCOC(=O)c1cc(S(=O)(=O)N2CCCCC2)ccc1N1CCOCC1 | n | n | n | n | n
COCCNC(=O)c1sc2nc(-c3ccccc3)cn2c1C | n | n | n | n | n
CCCCCCOC(=O)CC1CC(C(C)=O)C1(C)C (configuration not stated) | n | n | n | n | u
COCCOc1nc2c(c(=O)n(C)c(=O)n2C)n1Cc1cccc(OC)c1 | n | n | 8.2µM | n | 7.3µM
COc1cc2sc(-c3ccc(S(C)(=O)=O)cc3)c(C(=O)NCCCCO)c2cc1OC | n | n | n | n | n
CCCn1c(NC(=O)C2CCN(S(=O)(=O)c3cccs3)CC2)nc2ccccc21 | u | u | 15µM | u | 16µM

Source: PubChem
